Laboratory results as given in PubChem BioAssay.
Active and inactive are the calls of the source. No rule for the calls is given here.

Target: Pantothenate synthetase (Mycobacterium tuberculosis (strain ATCC 25618 / H37Rv)) (UniProt P9WIL5)
Assay: Coupled enzyme confirmation of inhibitors against recombinant Mtb PanC (AID 375);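 also: 0% = full reaction with vehicle and 100% = no enzyme background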
Details: coupled enzyme assay; at 10 µM, active compounds read high

Sequence of Pantothenate synthetase (Mycobacterium tuberculosis (strain ATCC 25618 / H37Rv)) (P9WIL5 whole entry, looked up): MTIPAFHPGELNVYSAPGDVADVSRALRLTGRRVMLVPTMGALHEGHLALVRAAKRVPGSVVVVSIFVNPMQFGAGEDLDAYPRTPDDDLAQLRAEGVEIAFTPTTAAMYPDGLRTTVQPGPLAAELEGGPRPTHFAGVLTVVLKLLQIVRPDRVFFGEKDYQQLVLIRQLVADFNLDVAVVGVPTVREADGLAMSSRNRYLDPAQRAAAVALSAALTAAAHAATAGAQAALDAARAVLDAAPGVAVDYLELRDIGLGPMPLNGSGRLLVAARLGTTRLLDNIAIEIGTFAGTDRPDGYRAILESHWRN

| Compound | inhibition |
| --- | --- |
| C[N+](C)(C)CCCCCCCCCC[N+](C)(C)C | 4% (inactive) |
| CN1CCN(CCCN2c3ccccc3Sc3ccc(Cl)cc32)CC1 | 0% (inactive) |
| COc1ccccc1N(CN1CCCC1=O)C(=O)c1c(F)cccc1Cl | 0% (inactive) |
| O=C(O)CCCCCNc1nc(=S)[nH]c2ccccc12 | 0% (inactive) |
| CCOc1cc(S(=O)(=O)Nc2ccccn2)ccc1F | 0% (inactive) |
| O=C(Nc1cccc(Cl)c1)N1CCN(c2ncccn2)CC1 | 1% (inactive) |
| Cc1ccc(OCC(=O)N2CCN(C(=O)CCC3CCCC3)CC2)cc1 | 0% (inactive) |
| CCOC(=O)C1(CC)NC(c2cccc(F)c2)C2C(=O)N(CC)C(=O)C21 (centres undefined) | 0% (inactive) |
| CC1=C(C#N)C(=O)NC(C)(C)C1 | 0% (inactive) |
| Cc1c(C(=O)OC2CCC(C)CC2)[nH]c2c1C(=O)CCC2 (centres undefined) | 2% (inactive) |
| COc1cccc(NC(=O)c2nnn(Cc3ccc(Br)cc3F)c2N)c1 | 7% (inactive) |
| CC(C)CCNc1cc(=O)n(C)c(=O)n1C | 0% (inactive) |
| CCOc1cc(C2c3c(n[nH]c3C)C(=O)N2c2ccc(Br)cc2)ccc1O (centres undefined) | 0% (inactive) |
| CC1(C)OC(=O)N(c2cccnc2)C1(C)O (centres undefined) | 3% (inactive) |
| CCSc1nc(-c2ccc(OC)cc2)ccc1C#N | 1% (inactive) |
| Cc1nnc(Nc2ccccn2)c2ccccc12 | 0% (inactive) |
| CCOC(=O)N1CCN(S(=O)(=O)c2ccc(F)c(C(=O)Nc3cc(C)cc(C)c3)c2)CC1 | 7% (inactive) |
| CC1(C)NC(=O)N(CCCOc2ccc(Br)cc2Cl)C1=O | 0% (inactive) |
| N=c1nc(N2CCCCC2)cc(N)n1O | 0% (inactive) |
| CC(Oc1ccc(Cl)cc1Cl)c1nc(-c2ccc(NC(=O)c3cccnc3)cc2)no1 (centres undefined) | 3% (inactive) |

| Compound | inhibition |
| --- | --- |
| O=S(=O)(NCc1ccccc1)c1ccc2c(c1)OCCO2 | 0% (inactive) |
| Cc1ccc(C2=Nc3ccccc3NC(C)(c3ccc(C)o3)C2)o1 (centres undefined) | 0% (inactive) |
| CCN1CCN(c2ncnc3c2oc2nc(C)c4c(c23)CC(C)(C)OC4)CC1 | 0% (inactive) |
| CCC(C)NC(=O)C1c2cc(OC)c(OC)cc2C(=O)N(C)C1c1ccc(OC)cc1 (centres undefined) | 0% (inactive) |
| COCC(=O)Nc1cc(OC)ccc1OC | 3% (inactive) |
| Cc1ccc2c(c1)C(N1CCCC1=O)CC(c1ccco1)N2 (centres undefined) | 0% (inactive) |
| Oc1c(Cl)cc(Cl)cc1Sc1cc(Cl)cc(Cl)c1O | 0% (inactive) |
| COc1ccc(S(=O)(=O)N(CCN2CCOCC2)Cc2cc(OC)ccc2OC)cc1 | 4% (inactive) |
| CC(C)(C)NC[C@H](O)COc1nsnc1N1CCOCC1 | 2% (inactive) |
| Cc1ccnc(N2CCN(C(=O)CSc3nc4ccccc4nc3N3CCCCC3)CC2)c1 | 1% (inactive) |
| CC(=O)N1CCC(N(C(=O)Nc2ccc(C)c(C)c2)C2CCCC2)CC1 | 0% (inactive) |
| Cc1cccc(N(C)C(=O)c2coc(=O)c3ccccc23)c1 | 0% (inactive) |
| COc1ccc(-c2ccc(Nc3ccc(S(=O)(=O)N4CCCC4)cc3)nn2)cc1OC | 11% (inactive) |
| COc1cccc(CNc2nc3nc(C)c(Cl)c(C)n3n2)c1 | 12% (inactive) |
| Cc1cc(NC(=O)COC(=O)C2COc3ccccc3O2)no1 (centres undefined) | 4% (inactive) |
| Cc1ccc(S(=O)(=O)N2CCCC2C(=O)OCc2ccco2)cc1 (centres undefined) | 5% (inactive) |
| CSCCC(C(=O)Nc1ccc2c(c1)OCO2)N1C(=O)c2ccccc2C1=O (centres undefined) | 0% (inactive) |
| O=C(Nn1c(C2CC2)nc2ccccc2c1=O)c1ccco1 | 0% (inactive) |
| CCOC(=O)c1[nH]c(C)c(C(=O)N2CCN(c3ccc(F)cc3)CC2)c1C | 0% (inactive) |
